Data published in PubChem BioAssay (NCI).
This is part of a sample that, as a whole, favours compounds with a hit. Of some 79,000 tested, about 15% had one in any assay. Calls of active or inactive are those of the source. Cut-off read from the data, not from the text of the source: active = growth inhibition above about 70%; inactive = the rest.

Assays:
[1] = NCI Yeast Anticancer Drug Screen. Data for the rad50 strain (AID 155);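 note: 0% = growth of vehicle-only cultures of the same strain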; details: S. cerevisiae rad50 strain growth inhibition, active compounds read high
Procedure, shortened: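 Readout: growth inhibition relative to vehicle-treated cultures. Compound exposure was carried out in a genetically defined yeast strain deficient in DNA damage repair.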

[2] = NCI Yeast Anticancer Drug Screen. Data for the mec2-1 strain (AID 157); details: S. cerevisiae mec2-1 strain, active compounds read high
Procedure, shortened: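 Readout is yeast growth inhibition, normalised to vehicle-treated controls, in the mec2-1 strain exposed to compound.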

[3] = NCI Yeast Anticancer Drug Screen. Data for the sgs1 mgt1 strain (AID 161);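 note: 0% = growth of cultures given vehicle only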; details: S. cerevisiae sgs1 mgt1 strain, active compounds read high
Procedure, shortened: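 Yeast cells carrying a defined DNA-repair defect were exposed to test compounds. Growth inhibition was measured relative to vehicle-treated controls.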

[4] = NCI Yeast Anticancer Drug Screen. Data for the cln2 rad14 strain (AID 165);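 note: 0% = growth equal to vehicle treated cultures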; details: S. cerevisiae cln2 rad14 strain, active compounds read high
Procedure, shortened: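 Relative to vehicle controls, growth inhibition of compound-treated cln2 rad14 yeast was recorded.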

[5] = NCI Yeast Anticancer Drug Screen. Data for the bub3 strain (AID 167); details: S. cerevisiae bub3 mutant strain, active compounds read high
Procedure, shortened: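 Readout: yeast growth inhibition, expressed relative to vehicle-only wells. The test organism is a mutant strain from a panel with lesions in DNA repair or checkpoint genes.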

[6] = NCI Yeast Anticancer Drug Screen. Data for the mlh1 rad18 strain (AID 175); details: S. cerevisiae mlh1 rad18 strain growth inhibition, active compounds read high
Procedure, shortened: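 Test agents were incubated with a yeast strain of defined genotype (DNA damage repair defect). Inhibition of growth was derived by comparison with vehicle-exposed cultures.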

[7] = at 5.0 µM (retest, dose inferred, filed as 0.5)
[8] = at 50.0 µM (retest, dose inferred, filed as 5.0)

SMILES	growth inhibition [1, 7]	growth inhibition [1, 8]	growth inhibition ([1]; at 50.0 µM)	growth inhibition [2, 7]	growth inhibition [2, 8]	growth inhibition ([2]; at 50.0 µM)	growth inhibition [3, 7]	growth inhibition [3, 8]	growth inhibition ([3]; at 50.0 µM)	growth inhibition [4, 7]	growth inhibition [4, 8]	growth inhibition ([4]; at 50.0 µM)	growth inhibition [5, 7]	growth inhibition [5, 8]	growth inhibition ([5]; at 50.0 µM)	growth inhibition [6, 7]	growth inhibition [6, 8]	growth inhibition ([6]; at 50.0 µM)
Cc1cccc(-c2nnc(-c3cccc(C)c3)o2)c1	39% (inactive)	44% (inactive)	54.8% (inactive)	30% (inactive)	43% (inactive)	14.7% (inactive)	19% (inactive)	47% (inactive)	63.6% (inactive)	53% (inactive)	33% (inactive)	43.2% (inactive)	54% (inactive)	66% (inactive)	55% (inactive)	32% (inactive)	44% (inactive)	23.4% (inactive)
CSC(=S)n1nc(-c2cccs2)c(N=Nc2ccccc2)c1C(F)(F)F	5% (inactive)	97% (active)	93% (active)	-1% (inactive)	98% (active)	96.8% (active)	8% (inactive)	97% (active)	93% (active)	6% (inactive)	97% (active)	65.3% (inactive)	2% (inactive)	97% (active)	78% (active)	1% (inactive)	95% (active)	94.4% (active)
CNC(=O)OCC1=CC(=O)C(OC)=C(OC)C1=O	-15% (inactive)	-8% (inactive)	4.5% (inactive)	-12% (inactive)	-14% (inactive)	11.9% (inactive)	-10% (inactive)	-2% (inactive)	28.4% (inactive)	-6% (inactive)	-5% (inactive)	9.55% (inactive)	-9% (inactive)	-6% (inactive)	-20.6% (inactive)	-8% (inactive)	-5% (inactive)	8.95% (inactive)
Cc1sc(Cc2ccccc2)nc1-c1ccc(N=Cc2ccc(N(CCOS(C)(=O)=O)CCOS(C)(=O)=O)cc2)cc1	53% (inactive)	95% (active)	94% (active)	-10% (inactive)	97% (active)	97.8% (active)	32% (inactive)	95% (active)	96.5% (active)	38% (inactive)	95% (active)	93.8% (active)	1% (inactive)	94% (active)	91.3% (active)	82% (active)	95% (active)	96.5% (active)
COC1=CC(=O)c2c(O)c3c(c(O)c2C1=O)OC1(Oc2c(cc4cc(C)oc(=O)c4c2O)CC1O)C3O (configuration not stated)	96% (active)	97% (active)	91.1% (active)	98% (active)	99% (active)	92.5% (active)	97% (active)	98% (active)	92.8% (active)	98% (active)	99% (active)	90.5% (active)	99% (active)	99% (active)	91% (active)	97% (active)	98% (active)	91% (active)
Cc1cc(C(=O)c2ccccc2)ccc1O	2% (inactive)	33% (inactive)	48% (inactive)	-6% (inactive)	36% (inactive)	36.9% (inactive)	3% (inactive)	47% (inactive)	46.6% (inactive)	-7% (inactive)	-16% (inactive)	-8.4% (inactive)	-3% (inactive)	3% (inactive)	48.7% (inactive)	-2% (inactive)	36% (inactive)	70.1% (active)
CCN(CC)CCCC(C)Nc1c2ccccc2nc2c(C)cc(Br)cc12 (configuration not stated)	2% (inactive)	72% (active)	58% (inactive)	8% (inactive)	61% (inactive)	39.5% (inactive)	17% (inactive)	76% (active)	63.1% (inactive)	19% (inactive)	66% (inactive)	91.2% (active)	17% (inactive)	71% (active)	36.9% (inactive)	8% (inactive)	69% (inactive)	50.1% (inactive)
O/N=C(/CN1CCN(c2ccccc2)CC1)c1ccccc1	1% (inactive)	-1% (inactive)	45.4% (inactive)	0% (inactive)	-2% (inactive)	-14.4% (inactive)	-4% (inactive)	-3% (inactive)	10.7% (inactive)	2% (inactive)	1% (inactive)	-68.2% (inactive)	-2% (inactive)	-2% (inactive)	13.4% (inactive)	1% (inactive)	-4% (inactive)	-3.8% (inactive)
CCC/C=C1/OC(=O)C2=C[C@H]3CC[C@]21[C@]1(OC(=O)C2=C1CCC=C2)[C@H]3CCC	0% (inactive)	96% (active)	88.2% (active)	14% (inactive)	97% (active)	88.9% (active)	17% (inactive)	96% (active)	87.8% (active)	-6% (inactive)	96% (active)	86.9% (active)	2% (inactive)	93% (active)	88.3% (active)	14% (inactive)	95% (active)	90.5% (active)
Oc1c(N2CCOCC2)cc(-c2cc(N3CCOCC3)c(O)c3ccccc23)c2ccccc12	26% (inactive)	30% (inactive)	82.2% (active)	35% (inactive)	38% (inactive)	86.3% (active)	-19% (inactive)	9% (inactive)	50.3% (inactive)	9% (inactive)	21% (inactive)	42.5% (inactive)	16% (inactive)	43% (inactive)	51.6% (inactive)	35% (inactive)	39% (inactive)	80.5% (active)
C#CCNC1=CC(=O)CCC1	-14% (inactive)	16% (inactive)	-12.1% (inactive)	0% (inactive)	-1% (inactive)	9.55% (inactive)	-3% (inactive)	-10% (inactive)	-4.55% (inactive)	17% (inactive)	6% (inactive)	58.5% (inactive)	14% (inactive)	-13% (inactive)	35.5% (inactive)	-4% (inactive)	1% (inactive)	17.6% (inactive)
Cc1cc(SCC(=O)c2ccc(Br)cc2)cc(C)[o+]1	-14% (inactive)	80% (active)	94.5% (active)	4% (inactive)	95% (active)	95% (active)	20% (inactive)	81% (active)	91.5% (active)	-42% (inactive)	75% (active)	90% (active)	-5% (inactive)	95% (active)	93.1% (active)	-8% (inactive)	92% (active)	95.1% (active)
N#CC(CC(=O)O)C(c1cccc2ccccc12)c1cccc2ccccc12 (configuration not stated)	10% (inactive)	99% (active)	99.1% (active)	17% (inactive)	99% (active)	98.5% (active)	4% (inactive)	98% (active)	98.8% (active)	4% (inactive)	99% (active)	97.6% (active)	17% (inactive)	99% (active)	98.5% (active)	17% (inactive)	99% (active)	99.2% (active)
COC1OC(CI)C(OC(c2ccccc2)(c2ccccc2)c2ccccc2)C(OC(c2ccccc2)(c2ccccc2)c2ccccc2)C1OC(c1ccccc1)(c1ccccc1)c1ccccc1 (configuration not stated)	-14% (inactive)	-6% (inactive)	96.4% (active)	-17% (inactive)	-22% (inactive)	98.5% (active)	-8% (inactive)	-18% (inactive)	94.5% (active)	-10% (inactive)	14% (inactive)	97.8% (active)	1% (inactive)	-13% (inactive)	97% (active)	-17% (inactive)	11% (inactive)	95.9% (active)
C/C=C\c1cc2c(cc1CC#N)OCO2	8% (inactive)	42% (inactive)	-21.3% (inactive)	5% (inactive)	14% (inactive)	20.1% (inactive)	13% (inactive)	51% (inactive)	42.5% (inactive)	12% (inactive)	78% (active)	5.6% (inactive)	1% (inactive)	-2% (inactive)	8.25% (inactive)	17% (inactive)	39% (inactive)	25.6% (inactive)
Cc1[nH]nc(C(F)(F)F)c1N=NN1CCOCC1	62% (inactive)	99% (active)	99.2% (active)	89% (active)	99% (active)	99.7% (active)	55% (inactive)	99% (active)	99.5% (active)	47% (inactive)	99% (active)	99.5% (active)	19% (inactive)	99% (active)	99.4% (active)	79% (active)	99% (active)	99.5% (active)
O=c1oc2ccccc2c(O)c1/C=N/C(=S)NCCc1ccccc1	29% (inactive)	88% (active)	-11.6% (inactive)	30% (inactive)	95% (active)	-22.4% (inactive)	32% (inactive)	92% (active)	-6.05% (inactive)	26% (inactive)	40% (inactive)	-27.8% (inactive)	44% (inactive)	96% (active)	-10.2% (inactive)	32% (inactive)	93% (active)	-5.75% (inactive)
CCC(C)(C)NCCCCCNc1cc(OC)cc2cccnc12	-2% (inactive)	67% (inactive)	76.2% (active)	-5% (inactive)	0% (inactive)	40.2% (inactive)	4% (inactive)	22% (inactive)	56.4% (inactive)	0% (inactive)	9% (inactive)	21.4% (inactive)	6% (inactive)	36% (inactive)	79% (active)	2% (inactive)	16% (inactive)	68.8% (inactive)
O=C1CCCC2c3ccccc3NC12 (configuration not stated)	-147% (inactive)	-137% (inactive)	1.85% (inactive)	-50% (inactive)	-57% (inactive)	34.6% (inactive)	-64% (inactive)	-64% (inactive)	-2% (inactive)	-51% (inactive)	-56% (inactive)	78.7% (active)	-68% (inactive)	-75% (inactive)	-17.9% (inactive)	-139% (inactive)	-111% (inactive)	9.5% (inactive)
